Screens deposited in PubChem by National Center for Advancing Translational Sciences (NCATS).
CtBP-E1A inh – qHTS Assay for Inhibitors of the CtBP/E1A Interaction; AID 651724, 2012; 0.49% of 340,000 active; AlphaScreen GST-E1A/His-CtBP binding, 1536-well; hits give low values; activity change, % (concentration not given with the values); in the data active means activity change below about -65%; inconclusive means mostly about -30% to -63%
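GST-E1A and His-tagged CtBP (125 nM each as 5X stock) were preincubated with pin-transferred compound for 2 h at 37 °C in the dark, then glutathione donor and nickel acceptor beads were added for 1 h before AlphaScreen reading.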
TDP1 inh – qHTS Assay for Inhibitors of Tyrosyl-DNA Phosphodiesterase (TDP1). 0.28% of 350,000 active. recombinant TDP1, AlphaScreen DNA substrate cleavage. Tyrosyl-DNA phosphodiesterase 1 (Homo sapiens), Q9NUW8. Potency, µM (titrated, usually from 130 µM), for inactives: at the top dose activity change, negative = inhibition, actives largely listed as inhibitors. AID 485290, 2010; further: potency means the concentration at half of the fitted maximal effect; nearly all actives have a fitted effect of over 40% in size
Target sequence (Q9NUW8 whole entry, looked up): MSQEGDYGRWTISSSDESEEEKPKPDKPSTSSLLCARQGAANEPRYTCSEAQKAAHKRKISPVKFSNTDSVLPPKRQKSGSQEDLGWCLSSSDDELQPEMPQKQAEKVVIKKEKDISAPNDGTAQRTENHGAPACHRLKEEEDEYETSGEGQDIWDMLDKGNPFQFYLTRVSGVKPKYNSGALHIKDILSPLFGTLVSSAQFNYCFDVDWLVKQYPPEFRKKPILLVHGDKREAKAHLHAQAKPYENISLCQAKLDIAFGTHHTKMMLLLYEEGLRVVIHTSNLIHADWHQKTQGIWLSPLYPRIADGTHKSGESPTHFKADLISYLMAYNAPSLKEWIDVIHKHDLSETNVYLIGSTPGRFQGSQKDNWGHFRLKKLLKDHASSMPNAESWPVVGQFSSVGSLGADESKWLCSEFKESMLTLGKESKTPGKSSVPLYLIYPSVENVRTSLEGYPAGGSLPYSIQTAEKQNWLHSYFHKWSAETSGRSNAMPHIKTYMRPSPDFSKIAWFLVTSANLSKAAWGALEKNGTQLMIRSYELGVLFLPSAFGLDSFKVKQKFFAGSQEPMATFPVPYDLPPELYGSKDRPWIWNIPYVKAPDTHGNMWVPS
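E. coli-derived human Tdp1, 1 nM final. Cpd preinc 15 min RT; substrate 15 nM final, 5 min RT; AS bead mix 10 ug/ml final, 10 min RT. Signal loss = tyrosine-FITC cleavage. No-enzyme wells = max signal.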
DT40 TDP1 no CPT – qHTS for Inhibitors of human tyrosyl-DNA phosphodiesterase 1 (TDP1): qHTS in cells in absence of CPT. DT40 Tdp1-/- hTDP1 cells, no CPT, ATP luminescence, 48 h. 15% of 420,000 active. Potency, µM (titrated, usually from 46.2 µM), without a hit: at the highest dose activity change, negative = growth inhibition, usual class: inhibitors. AID 686978, 2013; further: potency means the concentration at half of the fitted maximal effect; nearly all actives have a fitted effect of over 55% in size
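No-CPT arm: Tdp1-/-;hTDP1 DT40 cells (400/well) plus compounds, incubated ≥48 hr at 37 °C. Readout CellTiter-Glo luminescence.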
IL-1B inflam inh – qHTS for Inhibitors of Inflammasome Signaling: IL-1-beta AlphaLISA Primary Screen | THP-1 LPS/ATP IL-1B secretion, AlphaLISA, 16 h; hits give low values | activity change, % at 57.5 µM | 4.7% of 360,000 active | AID 743279, 2014; in the data active means activity change below about -50%; inconclusive means mostly about -30% to -49%
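THP-1 cells pretreated 1 hr with compounds (up to 57.5 uM final), then stimulated with LPS (250 ng/mL final) plus ATP (1.25 mM final); secreted IL-1B measured by AlphaLISA after 16 hr, decreased signal indicating inhibition.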
TDP1 cell CPT – qHTS for Inhibitors of human tyrosyl-DNA phosphodiesterase 1 (TDP1): qHTS in cells in presence of CPT; chicken DT40 Tdp1-/-;hTDP1 cells + 20 nM CPT, ATP luminescence, 48 h; Potency, µM (doses to about 46.2 µM), for the others: top-dose activity change, negative = growth inhibition, hits mostly inhibitors; 12% of 420,000 active; AID 686979, 2013; further: potency means the concentration at half of the fitted maximal effect; nearly all actives have a fitted effect of over 55% in size
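Chicken DT40 Tdp1-/- cells stably complemented with human TDP1 were seeded at 400 cells/well in medium containing 20 nM camptothecin, exposed to pin-transferred compounds, and grown at 37 °C for at least 48 hr. Viability was read as ATP luminescence.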
Six1-Eya2 blk – qHTS Assay for Inhibitors of the Six1/Eya2 Interaction. Homeobox protein SIX1 (Homo sapiens) + Protein phosphatase EYA2 (Homo sapiens), …. AlphaScreen GST-Six1/His-Eya2 binding, biochemical; hits give low values. activity change, % (no concentration beside the values). 0.56% of 360,000 active. AID 651725, 2012; in the data active means activity change below about -65%; inconclusive means mostly about -30% to -63%
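Homogeneous AlphaScreen proximity assay pairing GST-Six1 with His-tagged Eya2 (added as 5X mix: 250 nM and 500 nM) in 50 mM Tris pH 8.0, 300 mM NaCl, 1 mM TCEP. Glutathione donor and nickel acceptor beads; 1 h, 37 °C, dark.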
* hit, by the source's call; ? = inconclusive; / = not tested or not shown; ! = not confirmed by another sample. In the library only some 18% were active in any assay of this set; here they are far more common. Unless noted, the call rests on the fitted dose curve; in most records, active means well fitted curve in the direction sought with a large enough effect; inconclusive means small, poorly fitted or top-dose-only effect, or another doubt; inactive means no such curve, though single readings can be large; an effect the other way counts as inactive or inconclusive. On the % scale 0 is the no-effect control and ±100 the full control effect.

SMILES | CtBP-E1A inh | TDP1 inh | DT40 TDP1 no CPT | IL-1B inflam inh | TDP1 cell CPT | Six1-Eya2 blk
COc1ccc(-c2cn3nc(N4CCCC(C(=O)NCc5ccccc5C)C4)sc3n2)cc1 (configuration not stated) | / | 10% | 10µM* | / | 13µM* | /
CCN1CCN(S(=O)(=O)c2ccc(Cl)c(C(=O)N(C)CC(=O)Nc3c(C)cccc3C)c2)CC1 | 4 | / | 8% | 25 | -13% | 3
C/C(=N\NC(=O)C1(C)CC1(Br)Br)c1ccc(NC(=O)C2CCC2)cc1 (configuration not stated) | -2 | 1% | ? | 12 | 18µM* | 5
CCc1nc2ccc(C(=O)N(C)CCCN(C)C)cn2c1N(C)CCCc1ccccc1 | -8 | / | ? | -12 | ? | -11
COc1ccccc1CC1CC(=O)N(c2ccc([N+](=O)[O-])cc2)C1=O (configuration not stated) | -7 | / | -23% | 4 | -4% | 24
Cc1nn(Cc2c(Cl)cccc2Cl)c(C)c1NC(=O)c1cnn2c(C(F)F)cc(-c3ccccc3)nc12 | 1 | 2% | ? | 13 | 21µM* | -5
CCOC(=O)C1=C(CN2CCN(C(=O)c3ccco3)CC2)NC(=O)NC1c1ccc(Cl)cc1 (configuration not stated) | 0 | 6% | ? | -11 | ? | -1
COc1ccccc1N1CCN(c2nc3ccccc3n3cnnc23)CC1 | / | -2% | 21µM* | / | ? | /
CCN(C(=O)CN1CCCCCC1)c1c(N)n(Cc2ccccc2)c(=O)[nH]c1=O | 0 | 0% | -2% | 12 | -29% | 9
COc1cccc(CNc2ccc([N+](=O)[O-])c(NCC(=O)O)n2)c1 | 0 | 5% | -8% | -17 | 0% | -8
CCN(Cc1ccccc1)C(=O)COc1cc(=O)n(CC)c2ccccc12 | -1 | 4% | 21µM* | -5 | ? | -1
CCc1cc2c(SCC(=O)NCC3CCCO3)ncnc2s1 (configuration not stated) | 9 | 0% | -19% | 19 | -4% | -3
C(=N\Nc1nc(N2CCCC2)nc(N2CCCC2)n1)/c1ccccc1OCc1ccccc1 | -22 | 5% | ? | ? | ? | -3
O=c1cc(-c2ccc(O)cc2)oc2cc(O)cc(O)c12 | ? | 7% | 5.2µM*! | -89* | ? | 0
O=C(COC(=O)c1c2c(nc3ccccc13)/C(=C\c1cccs1)CCC2)Nc1ccccc1 | 23 | 2% | 9.2µM* | -55* | 21µM* | 17
CCN(CC)S(=O)(=O)c1cc(-c2nn(C)c(=O)c3ccccc23)ccc1C | 6 | / | 16µM* | 38 | 23µM* | 10
CCN(CC)CCNc1cccc2sc3ccccc3c(=O)c12 | -14 | / | 18µM* | 0 | 23µM* | -11
CCOC(=O)[C@]12CCCC=C1N(Cc1ccc(Cl)cc1Cl)C(=O)[C@H](CC(=O)NCCc1ccccc1OC)C2 | -1 | / | 23µM* | 0 | ? | -8
COc1ccc(-c2cc(=O)oc3c(C)c(OCC(=O)Nc4cccnc4)ccc23)cc1 | 5 | -13% | -15% | 37 | ? | -6
O=C(CN1C(=O)C2C3CCC(C3)C2C1=O)NCc1ccco1 (configuration not stated) | 4 | -3% | 11% | -7 | 8% | 6
